Test results taken from PubChem BioAssay (EPA / NIEHS).
Values joined by “and” are separate entries in the source; they are usually repeats but may differ in a detail not shown here. Equal values may be shown once. A structure can be active in one record and inactive in another. Active and inactive are the calls of the source. The calls were made as follows: active = hit-call score of the fitted dose curve at least 0.9, where 1 is the maximum; inactive = score below 0.9.

Test: APR_HepG2_MitoMass_24hr: Apredica 24-hour HepG2 Assay for Mitochondrial Mass (AID 2282912)
Conditions: high-content imaging, actives raise or lower the signal
Experimental: APR_HepG2_24hr is a cell-based, multiplexed-readout assay that uses HepG2, a human liver cell line, with measurements taken at 24 hours after chemical dosing in a 384-well plate.APR_HepG2_MitoMass_24hr is one of 10 assay component(s) measured or calculated from the APR_HepG2_24hr assay. It is designed to make measurements of cell phenotype, a form of morphology reporter, as detected with fluorescence intensity signals by HCS Fluorescent Imaging technology.Data from the assay component APR_HepG2_MitoMass_24hr was analyzed into 1 assay endpoint. This assay endpoint, APR_HepG2_MitoMass_24hr, was analyzed with bidirectional fitting relative to DMSO as the negative control and baseline of activity. Using a type of morphology reporter, gain or loss-of-signal activity can be used to understand changes in the signaling. Furthermore, this assay endpoint can be referred to as a primary readout, because this assay has produced multiple assay endpoints where this one serves a signaling function. To generalize the intended target to other relatable targets, this assay endpoint is annotated to the cell morphology intended target family, where the subfamily is organelle conformation.
Cells were treated with dimethyl sulfoxide (DMSO) as a solvent control at a final concentration of 0.5% v/v or with compounds in DMSO with a resulting final DMSO concentration of 0.5% v/v. Compound treatment was done at concentrations of 0.39, 0.78, 1.56, 3.12, 6.24, 12.5, 25, 50, 100, and 200 uM in duplicate on each plate. Cells were treated with compounds for 1, 24, or 72 hr. Carbonyl […] m-chloro-phenylhydrazone (CCCP) and taxol were used as positive controls for mitochondrial function and cytoskeletal stability, respectively; DMSO served as the negative control for this experiment. Cells were fixed by the direct addition of 50 uL formaldehyde in Hank's Balanced Salt Solution (HBSS) to a final concentration of 3.7%. After incubation in the fixation medium for 30 min at room temperature (293-298 K), cells were rinsed twice with HBSS and treated with cell permeabilization buffer (16 uL of 0.5% Triton X-100) for 10 min at room temperature (293-298 K) before labeling. For mitochondrial membrane potential and mitochondrial measurements, pre-fixed cells were incubated with 50 uL of MitoTracker Red CMXRos (Invitrogen) at a concentration of 250 nM for 30 min before fixation. In the remaining cases, post-fixed cells were labeled by incubation with a multiplexed mixture of primary antibodies in HBSS for 60 min at room temperature (293-298 K) to detect immunoreactivity of c-Jun (1:500), phospho-histone H3 (1:100), phospho-histone H2A.x (1:200), p53 (1:400), alpha-tubulin (1:200) and Hoechst 33342 (2 ug/mL). Cells were labeled for multiplexed imaging on two separate plates: a) Hoechst 33342, MitoTracker Red, phospho-histone H3, and alpha-tubulin, and b) Hoechst 33342, phospho-histone H2A.x, and c-Jun. A final rinse with HBSS (50 uL) was performed before analysis. The primary and secondary antibodies for the proteins were phospho-histone H3 (rabbit anti-phospho-histone H3 and FITC-donkey anti-rabbit IgG), phospho-histone H2A.x (mouse anti-phospho-histone H2A.x and FITC-donkey anti-mouse IgG), c-Jun (rabbit anti-phospho-c-Jun and Cy3-donkey anti-rabbit IgG), p53 (sheep anti-p53 and Cy5-donkey anti-sheep IgG), alpha-tubulin (mouse anti-alpha-tubulin and Cy5-donkey anti-mouse IgG). These antibodies are available as the CellCiphr HepG2 assay kit (Millipore).Digital images of each well were captured using a Cellomics ArrayScan VTI (Thermo Scientific Cellomics) (0.8 NA objective, 0.63x optical coupler, and XF-93 filter set) at 20x magnification. The images were acquired using the autofocus feature of the ArrayScan instrument, which entails the following steps. First, the camera focuses on channel 1 (Hoechst 33342), where nuclei are identified. Second, a Z offset of 1 um is used for capturing mitochondria (MitoTracker Red). […]

Question: Which outcome does the source give for `CCOC(=O)C(C)Oc1ccc(Oc2nc3ccc(Cl)cc3o2)cc1` (stereo not given) here?
Answer: inactive

Question: With `CC(C)(c1ccc(O)cc1)c1ccc(O)cc1` as the compound, how does the AC50 read?
Answer: 109 µM (active) and 122 µM (active)

Question: What about the outcome of the same compound?
Answer: inactive

Question: With `OB(O)O` as the compound, how does the outcome read?
Answer: inactive

Question: Which outcome does the source give for `Oc1ccc(C(c2ccc(O)cc2)C(Cl)(Cl)Cl)cc1` here?
Answer: inactive

Question: Which outcome does the source give for `CCSC(=O)N(CC(C)C)CC(C)C` here?
Answer: inactive

Question: With `CCC(C)OC(=O)N1CCCCC1CCO` (stereo not given) as the compound, how does the outcome read?
Answer: inactive

Question: Which outcome does the source give for `COCCO` here?
Answer: inactive

Question: Which outcome does the source give for `COc1c(Cl)ccc(Cl)c1C(=O)O` here?
Answer: inactive

Question: For `c1ccc2[nH]c(-c3cscn3)nc2c1`, which outcome is on record?
Answer: inactive

Question: Which outcome does the source give for `CCCN(CCC)C(=O)SCC` here?
Answer: inactive

Question: Which outcome does the source give for `COC(=O)CSc1cc(N=c2sc(=O)n3n2CCCC3)c(F)cc1Cl` here?
Answer: inactive

Question: For `COC(=O)c1cccc(C)c1S(=O)(=O)NC(=O)Nc1nc(OCC(F)(F)F)nc(N(C)C)n1`, which outcome is on record?
Answer: inactive

Question: Which outcome does the source give for `CCOC(=O)c1ccc(O)cc1` here?
Answer: inactive

Question: With `COC(=O)c1ccc(CNS(C)(=O)=O)cc1S(=O)(=O)NC(=O)Nc1nc(OC)cc(OC)n1` as the compound, how does the outcome read?
Answer: inactive

Question: With `O=C(c1ccccc1)C1CCCCC1` as the compound, how does the outcome read?
Answer: inactive

Question: Which outcome does the source give for `COC(=O)c1ccc(I)cc1S(=O)(=O)NC(=O)Nc1nc(C)nc(OC)n1` here?
Answer: inactive

Question: For `CCCCCCC(C)OC(=O)COc1nc(F)c(Cl)c(N)c1Cl` (stereo not given), which outcome is on record?
Answer: inactive

Question: Which outcome does the source give for `CCOC(=O)[C@H](C)Oc1ccc(Oc2nc3ccc(Cl)cc3o2)cc1` here?
Answer: inactive

Question: For `CCOC(=O)COc1cc(-n2ncc(C(F)(F)F)c(C)c2=O)c(F)cc1Cl`, which outcome is on record?
Answer: inactive

Question: Which outcome does the source give for `C=CCOC(Cn1ccnc1)c1ccc(Cl)cc1Cl` (stereo not given) here?
Answer: inactive

Question: For `CSC(=O)c1cccc2nnsc12`, which outcome is on record?
Answer: inactive

Question: With `CCCCOCCOCCOCc1cc2c(cc1CCC)OCO2` as the compound, how does the outcome read?
Answer: inactive

Question: With `C[C@]12CC[C@@H]3c4ccc(O)cc4C[C@@H](CCCCCCCCCS(=O)CCCC(F)(F)C(F)(F)F)[C@H]3[C@@H]1CC[C@@H]2O` (stereo not given in full) as the compound, how does the outcome read?
Answer: inactive

Question: For `COC(=O)c1ccccc1C(=O)O`, which outcome is on record?
Answer: inactive

Question: Which outcome does the source give for `C#C[C@]1(O)CC[C@H]2[C@@H]3CCC4=CC(=O)CC[C@@H]4[C@H]3CC[C@@]21CC` here?
Answer: inactive

Question: With `CCCCC(CC)CN1C(=O)C2C3C=CC(C3)C2C1=O` (stereo not given) as the compound, how does the outcome read?
Answer: inactive

Question: For `CCCCOC(=O)C(C)Oc1ccc(Oc2ccc(C(F)(F)F)cn2)cc1` (stereo not given), which outcome is on record?
Answer: inactive

Question: For `CC(C)CCCCCCc1ccc(O)cc1`, which AC50 is on record?
Answer: 34.5 µM (active)

Question: With `CCCOC(=O)c1ccc(C(=O)OCCC)nc1` as the compound, how does the outcome read?
Answer: inactive

Question: For `CCCCC(CC)COC(=O)c1ccccc1C(=O)O` (stereo not given), which outcome is on record?
Answer: inactive

Question: With `N[C@@H](Cc1cc(I)c(Oc2ccc(O)c(I)c2)c(I)c1)C(=O)O` as the compound, how does the outcome read?
Answer: inactive

Question: Which outcome does the source give for `CN(C)C(=O)Nc1ccc(Cl)c(Cl)c1` here?
Answer: inactive

Question: For `CCN(Cc1c(F)cccc1Cl)c1c([N+](=O)[O-])cc(C(F)(F)F)cc1[N+](=O)[O-]`, which outcome is on record?
Answer: inactive

Question: With `S=C([S-])NCCNC(=S)[S-].[Mn+2]` as the compound, how does the outcome read?
Answer: inactive

Question: With `c1ccc(Nc2ccccc2)cc1` as the compound, how does the outcome read?
Answer: inactive

Question: For `CC1(C)C(C=C(Cl)Cl)C1C(=O)OCc1cccc(Oc2ccccc2)c1` (stereo not given), which outcome is on record?
Answer: inactive

Question: Which outcome does the source give for `COC(=O)c1c(Cl)nn(C)c1S(=O)(=O)NC(=O)Nc1nc(OC)cc(OC)n1` here?
Answer: inactive

Question: For `CC(=O)S[C@@H]1CC2=CC(=O)CC[C@]2(C)[C@H]2CC[C@@]3(C)[C@@H](CC[C@@]34CCC(=O)O4)[C@H]12`, which AC50 is on record?
Answer: 29.1 µM (active)

Question: For `CCCCOC(=O)[C@@H](C)Oc1ccc(Oc2ccc(C(F)(F)F)cn2)cc1`, which outcome is on record?
Answer: inactive
